# Test results as given in the supplement of paper PMC10849652.
# Targets with a hit are over-represented here; the source holds about 7,900 in all. About 0.6% of all pairs of compound and target were hits.
# Compound: Cc1nc(Nc2ncc(C(=O)Nc3c(C)cccc3Cl)s2)cc(N2CCN(CCO)CC2)n1 [dasatinib]
# Test: log2 fold change, soluble protein after heating vs DMSO (PISA); higher = thermal stabilisation; K562 cells, 10 uM, 30 min; active = over 0.2 and 3.5 SD of the protein, either way, in both replicates (recomputed)
# Outline: (§1)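 Soluble protein was quantified by TMTpro 16plex LC-MS/MS after channel sums were equalised. It was obtained as the supernatant after 21,000xg for 90 min from pooled aliquots of K562 cells (2×10^6 cells/mL, 10 μM compound, 30 min) heated for 3 min across 48°C-58°C and extracted in PBS with 0.5% NP-40 at 4°C. Thermal stability values are relative to control samples and come from duplicates. They are given as log2 fold changes.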
# Chain of UniProt Q16881 (Q16881 whole entry, looked up): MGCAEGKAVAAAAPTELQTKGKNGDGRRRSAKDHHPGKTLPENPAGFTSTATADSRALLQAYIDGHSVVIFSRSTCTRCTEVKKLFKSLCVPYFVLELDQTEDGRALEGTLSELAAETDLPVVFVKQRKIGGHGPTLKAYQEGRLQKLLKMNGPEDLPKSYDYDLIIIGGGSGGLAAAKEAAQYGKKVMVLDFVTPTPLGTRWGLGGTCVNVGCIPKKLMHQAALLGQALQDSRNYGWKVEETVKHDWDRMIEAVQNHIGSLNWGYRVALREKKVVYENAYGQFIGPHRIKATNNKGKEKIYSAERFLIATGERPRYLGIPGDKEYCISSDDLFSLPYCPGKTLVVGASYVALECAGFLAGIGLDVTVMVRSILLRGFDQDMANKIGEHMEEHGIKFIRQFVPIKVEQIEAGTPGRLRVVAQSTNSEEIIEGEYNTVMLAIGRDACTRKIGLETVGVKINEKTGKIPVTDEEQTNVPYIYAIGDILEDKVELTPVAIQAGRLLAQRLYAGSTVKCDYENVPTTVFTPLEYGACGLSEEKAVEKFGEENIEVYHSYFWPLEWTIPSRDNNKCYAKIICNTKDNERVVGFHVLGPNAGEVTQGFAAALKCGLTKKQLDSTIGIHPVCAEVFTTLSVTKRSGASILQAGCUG
# Chain of UniProt Q8N4H5 (Q8N4H5 whole entry, looked up): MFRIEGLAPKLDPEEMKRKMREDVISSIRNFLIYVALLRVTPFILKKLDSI
# Chain of UniProt Q99816 (Q99816 whole entry, looked up): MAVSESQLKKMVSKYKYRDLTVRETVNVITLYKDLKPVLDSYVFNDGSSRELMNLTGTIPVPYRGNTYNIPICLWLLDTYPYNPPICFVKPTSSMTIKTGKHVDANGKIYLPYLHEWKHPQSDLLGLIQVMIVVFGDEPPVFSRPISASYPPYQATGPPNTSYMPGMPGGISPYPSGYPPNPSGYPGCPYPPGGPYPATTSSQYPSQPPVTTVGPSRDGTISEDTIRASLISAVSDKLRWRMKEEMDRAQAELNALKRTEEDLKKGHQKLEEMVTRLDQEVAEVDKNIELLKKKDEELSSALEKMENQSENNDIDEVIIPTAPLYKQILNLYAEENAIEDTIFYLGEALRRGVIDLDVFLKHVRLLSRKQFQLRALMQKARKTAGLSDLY
# Chain of UniProt Q7L0Y3 (Q7L0Y3 whole entry, looked up): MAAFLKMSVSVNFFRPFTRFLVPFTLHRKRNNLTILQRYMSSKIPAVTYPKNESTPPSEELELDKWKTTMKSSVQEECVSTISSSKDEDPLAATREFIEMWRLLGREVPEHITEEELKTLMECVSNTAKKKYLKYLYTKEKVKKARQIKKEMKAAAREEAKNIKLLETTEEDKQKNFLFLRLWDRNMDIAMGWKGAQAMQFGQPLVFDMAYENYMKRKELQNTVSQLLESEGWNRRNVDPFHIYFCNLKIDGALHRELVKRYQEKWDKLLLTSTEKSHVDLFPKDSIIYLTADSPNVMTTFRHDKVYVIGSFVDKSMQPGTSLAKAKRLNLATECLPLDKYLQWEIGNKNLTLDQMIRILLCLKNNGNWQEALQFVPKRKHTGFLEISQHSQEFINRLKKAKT
# Chain of UniProt Q8TBZ6 (Q8TBZ6 whole entry, looked up): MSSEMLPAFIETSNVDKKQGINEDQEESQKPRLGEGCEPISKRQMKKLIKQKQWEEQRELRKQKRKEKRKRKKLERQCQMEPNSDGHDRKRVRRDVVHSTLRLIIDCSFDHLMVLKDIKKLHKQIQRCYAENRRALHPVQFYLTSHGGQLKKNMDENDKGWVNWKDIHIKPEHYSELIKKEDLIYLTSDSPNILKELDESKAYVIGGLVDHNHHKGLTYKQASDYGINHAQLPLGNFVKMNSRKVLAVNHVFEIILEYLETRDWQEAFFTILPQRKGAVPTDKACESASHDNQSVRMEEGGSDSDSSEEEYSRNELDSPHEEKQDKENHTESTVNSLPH
# Chain of UniProt Q01081 (Q01081 whole entry, looked up): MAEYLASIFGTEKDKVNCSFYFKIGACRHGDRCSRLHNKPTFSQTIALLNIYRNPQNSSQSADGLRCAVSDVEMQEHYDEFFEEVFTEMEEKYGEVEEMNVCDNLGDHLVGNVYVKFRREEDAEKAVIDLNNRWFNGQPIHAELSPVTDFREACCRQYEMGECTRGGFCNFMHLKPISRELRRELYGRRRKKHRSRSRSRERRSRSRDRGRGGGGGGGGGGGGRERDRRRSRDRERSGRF
# Chain of UniProt Q9H6R7 (Q9H6R7 whole entry, looked up): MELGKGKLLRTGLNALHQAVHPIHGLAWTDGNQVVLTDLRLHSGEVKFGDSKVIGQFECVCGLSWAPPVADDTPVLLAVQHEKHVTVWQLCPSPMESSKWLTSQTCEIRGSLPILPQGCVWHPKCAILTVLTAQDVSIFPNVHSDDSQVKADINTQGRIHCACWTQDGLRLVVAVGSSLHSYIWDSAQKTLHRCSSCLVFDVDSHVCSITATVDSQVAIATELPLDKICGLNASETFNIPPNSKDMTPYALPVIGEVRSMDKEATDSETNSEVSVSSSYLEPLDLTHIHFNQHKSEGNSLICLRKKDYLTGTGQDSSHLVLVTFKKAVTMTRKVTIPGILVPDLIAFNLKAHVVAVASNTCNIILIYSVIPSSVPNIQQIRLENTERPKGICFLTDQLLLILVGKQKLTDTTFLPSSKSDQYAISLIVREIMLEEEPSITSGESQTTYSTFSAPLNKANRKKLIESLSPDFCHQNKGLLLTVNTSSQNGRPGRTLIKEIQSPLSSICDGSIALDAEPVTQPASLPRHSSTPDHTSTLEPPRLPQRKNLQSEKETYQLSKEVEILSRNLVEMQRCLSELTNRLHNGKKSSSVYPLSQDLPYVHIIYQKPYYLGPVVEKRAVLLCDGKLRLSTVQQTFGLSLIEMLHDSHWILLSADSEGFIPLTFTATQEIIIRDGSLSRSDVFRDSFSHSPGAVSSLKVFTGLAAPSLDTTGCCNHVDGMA
# Chain of UniProt Q9NP79 (Q9NP79 whole entry, looked up): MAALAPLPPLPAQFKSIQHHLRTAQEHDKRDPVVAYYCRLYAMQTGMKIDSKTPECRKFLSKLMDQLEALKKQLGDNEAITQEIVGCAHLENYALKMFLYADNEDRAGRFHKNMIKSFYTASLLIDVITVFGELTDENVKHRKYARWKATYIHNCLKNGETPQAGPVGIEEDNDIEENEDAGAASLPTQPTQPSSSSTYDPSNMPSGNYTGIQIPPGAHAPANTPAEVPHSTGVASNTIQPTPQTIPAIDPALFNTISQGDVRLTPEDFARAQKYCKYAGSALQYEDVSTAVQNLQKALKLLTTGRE
# Chain of UniProt Q9P0T7 (Q9P0T7 whole entry, looked up): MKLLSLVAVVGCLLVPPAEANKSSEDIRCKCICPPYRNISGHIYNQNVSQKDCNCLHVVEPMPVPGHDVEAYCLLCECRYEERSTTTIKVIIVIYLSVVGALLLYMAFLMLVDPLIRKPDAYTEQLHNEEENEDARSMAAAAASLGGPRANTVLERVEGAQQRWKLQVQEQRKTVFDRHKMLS
# Chain of UniProt Q9Y6I4 (Q9Y6I4 whole entry, looked up): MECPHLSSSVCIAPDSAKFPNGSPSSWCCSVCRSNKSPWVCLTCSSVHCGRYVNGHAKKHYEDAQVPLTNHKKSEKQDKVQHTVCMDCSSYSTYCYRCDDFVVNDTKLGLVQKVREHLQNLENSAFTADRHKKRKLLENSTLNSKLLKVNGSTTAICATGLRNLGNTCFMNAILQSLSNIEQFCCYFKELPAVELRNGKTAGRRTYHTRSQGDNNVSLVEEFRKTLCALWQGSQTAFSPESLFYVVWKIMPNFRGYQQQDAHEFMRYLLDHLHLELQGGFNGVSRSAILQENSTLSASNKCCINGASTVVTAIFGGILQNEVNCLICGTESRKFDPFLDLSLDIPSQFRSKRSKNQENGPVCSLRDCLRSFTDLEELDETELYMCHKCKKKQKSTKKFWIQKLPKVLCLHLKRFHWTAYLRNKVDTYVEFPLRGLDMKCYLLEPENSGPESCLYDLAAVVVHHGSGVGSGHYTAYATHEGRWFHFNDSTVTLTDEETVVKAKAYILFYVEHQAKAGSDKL
# Chain of UniProt A0PJW6 (A0PJW6 whole entry, looked up): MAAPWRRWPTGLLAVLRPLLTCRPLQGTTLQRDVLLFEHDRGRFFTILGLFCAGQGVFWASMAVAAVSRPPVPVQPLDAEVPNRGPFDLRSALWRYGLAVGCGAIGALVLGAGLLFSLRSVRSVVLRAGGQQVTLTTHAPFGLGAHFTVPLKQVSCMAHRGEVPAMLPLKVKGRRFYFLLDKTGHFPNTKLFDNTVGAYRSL
# Chain of UniProt P13010 (P13010 whole entry, looked up): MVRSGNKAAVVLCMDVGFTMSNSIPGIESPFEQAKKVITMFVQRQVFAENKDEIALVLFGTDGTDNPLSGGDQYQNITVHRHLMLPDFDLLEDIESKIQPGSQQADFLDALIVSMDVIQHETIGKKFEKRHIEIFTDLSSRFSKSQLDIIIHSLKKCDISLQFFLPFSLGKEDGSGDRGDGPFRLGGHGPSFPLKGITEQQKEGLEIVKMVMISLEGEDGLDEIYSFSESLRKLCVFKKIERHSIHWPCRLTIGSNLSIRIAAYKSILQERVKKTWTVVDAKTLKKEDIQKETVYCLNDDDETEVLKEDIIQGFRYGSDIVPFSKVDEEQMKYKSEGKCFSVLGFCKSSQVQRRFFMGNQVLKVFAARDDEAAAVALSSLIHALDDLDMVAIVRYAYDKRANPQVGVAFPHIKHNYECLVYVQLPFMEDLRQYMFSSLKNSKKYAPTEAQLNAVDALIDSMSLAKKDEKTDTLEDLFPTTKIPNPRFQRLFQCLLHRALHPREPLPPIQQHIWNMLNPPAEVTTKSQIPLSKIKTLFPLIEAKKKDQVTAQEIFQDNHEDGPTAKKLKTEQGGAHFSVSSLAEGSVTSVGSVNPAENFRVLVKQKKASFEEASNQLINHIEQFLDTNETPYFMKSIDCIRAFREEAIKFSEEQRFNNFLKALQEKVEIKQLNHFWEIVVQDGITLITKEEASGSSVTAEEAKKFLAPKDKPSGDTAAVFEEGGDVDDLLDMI
# Chain of UniProt Q9UL33 (Q9UL33 whole entry, looked up): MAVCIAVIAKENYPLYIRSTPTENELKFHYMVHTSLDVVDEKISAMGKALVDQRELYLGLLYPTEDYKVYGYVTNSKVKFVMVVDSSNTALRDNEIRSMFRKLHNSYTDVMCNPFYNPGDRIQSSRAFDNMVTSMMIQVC
row,Target,log2 fold change
1,TRAPPC2L (UniProt Q9UL33),-0.118 (inactive)
2,UGDH (UniProt O60701),-0.043 (inactive)
3,WDR7 (UniProt Q9Y4E6),-0.058 (inactive)
4,TOMM5 isoform 2 (UniProt Q8N4H5),-0.004 (inactive)
5,USP7 (UniProt Q93009),-0.272 (inactive)
6,TYW1 (UniProt Q9NV66),0.015 (inactive)
7,UBR2 (UniProt Q8IWV8),-0.107 (inactive)
8,TMEM161A (UniProt Q9NX61),-0.09 (inactive)
9,XPNPEP1 isoform 3 (UniProt Q9NQW7),-0.086 (inactive)
10,XRCC6 (UniProt P12956),-0.147 (inactive)
11,TNPO2 (UniProt O14787),-0.173 (inactive)
12,TRMT10C (UniProt Q7L0Y3),-0.181 (inactive)
13,UHRF1BP1L (UniProt A0JNW5),-0.003 (inactive)
14,TUBA4A (UniProt P68366),-0.102 (inactive)
15,USP3 (UniProt Q9Y6I4),-0.185 (inactive)
16,WBP4 (UniProt O75554),0.014 (inactive)
17,VTA1 (UniProt Q9NP79),-0.109 (inactive)
18,UBE3D (UniProt Q7Z6J8),-0.071 (inactive)

row,Target,log2 fold change
1,VPS16 (UniProt Q9H269),-0.14 (inactive)
2,TXNRD1 (UniProt Q16881),-0.013 (inactive)
3,TMEM177 (UniProt Q53S58),-0.045 (inactive)
4,WDCP (UniProt Q9H6R7),-0.074 (inactive)
5,TMEM223 (UniProt A0PJW6),-0.052 (inactive)
6,VRK1 (UniProt Q99986),-0.224 (inactive)
7,UBE2S (UniProt Q16763),0.001 (inactive)
8,XRCC5 (UniProt P13010),-0.118 (inactive)
9,TMEM9 (UniProt Q9P0T7),-0.087 (inactive)
10,TRMT10A (UniProt Q8TBZ6),-0.059 (inactive)
11,TNPO1 (UniProt Q92973),-0.067 (inactive)
12,WARS2 (UniProt Q9UGM6),-0.147 (inactive)
13,VPS53 isoform 4 (UniProt Q5VIR6),-0.087 (inactive)
14,TSG101 (UniProt Q99816),-0.092 (inactive)
15,U2AF1 isoform 2 (UniProt Q01081),-0.056 (inactive)
16,UPF3B (UniProt Q9BZI7),0.143 (inactive)
17,VPS50 (UniProt Q96JG6),-0.257 (active)
18,TTC38 (UniProt Q5R3I4),0.024 (inactive)

# Compound: Cc1ncc(-c2ccnc(Nc3ccc(S(C)(=O)=O)cc3)n2)n1C(C)C
# Test: as above
# Outline: as §1
row,Target,log2 fold change
1,TRAPPC2L (UniProt Q9UL33),0.064 (inactive)
2,UGDH (UniProt O60701),-0.24 (inactive)
3,WDR7 (UniProt Q9Y4E6),-0.034 (inactive)
4,TOMM5 isoform 2 (UniProt Q8N4H5),-0.079 (inactive)
5,USP7 (UniProt Q93009),-0.011 (inactive)
6,TYW1 (UniProt Q9NV66),0.04 (inactive)
7,UBR2 (UniProt Q8IWV8),-0.069 (inactive)
8,TMEM161A (UniProt Q9NX61),-0.021 (inactive)
9,XPNPEP1 isoform 3 (UniProt Q9NQW7),-0.028 (inactive)
10,XRCC6 (UniProt P12956),-0.07 (inactive)
11,TNPO2 (UniProt O14787),-0.087 (inactive)
12,TRMT10C (UniProt Q7L0Y3),0.012 (inactive)
13,UHRF1BP1L (UniProt A0JNW5),-0.029 (inactive)
14,TUBA4A (UniProt P68366),-0.009 (inactive)
15,USP3 (UniProt Q9Y6I4),-0.026 (inactive)
16,WBP4 (UniProt O75554),-0.023 (inactive)
17,VTA1 (UniProt Q9NP79),-0.005 (inactive)
18,UBE3D (UniProt Q7Z6J8),0.037 (inactive)

row,Target,log2 fold change
1,VPS16 (UniProt Q9H269),-0.022 (inactive)
2,TXNRD1 (UniProt Q16881),-0.002 (inactive)
3,TMEM177 (UniProt Q53S58),0.023 (inactive)
4,WDCP (UniProt Q9H6R7),-0.035 (inactive)
5,TMEM223 (UniProt A0PJW6),-0.079 (inactive)
6,VRK1 (UniProt Q99986),0.164 (inactive)
7,UBE2S (UniProt Q16763),0.04 (inactive)
8,XRCC5 (UniProt P13010),-0.243 (inactive)
9,TMEM9 (UniProt Q9P0T7),-0.037 (inactive)
10,TRMT10A (UniProt Q8TBZ6),-0.002 (inactive)
11,TNPO1 (UniProt Q92973),-0.079 (inactive)
12,WARS2 (UniProt Q9UGM6),0.047 (inactive)
13,VPS53 isoform 4 (UniProt Q5VIR6),0.037 (inactive)
14,TSG101 (UniProt Q99816),-0.007 (inactive)
15,U2AF1 isoform 2 (UniProt Q01081),0.058 (inactive)
16,UPF3B (UniProt Q9BZI7),-0.085 (inactive)
17,VPS50 (UniProt Q96JG6),0.038 (inactive)
18,TTC38 (UniProt Q5R3I4),-0.04 (inactive)
